Several values for one entry are separate records, joined by “and”; a condition that tells them apart may be missing. Equal values may be shown once. Results filed as inconclusive are left out. More than one record can exist for a structure, and the calls need not agree. Activity calls are given as the source filed them. Calls follow the shape of the dose curve; as a rule, active = well fitted curve in the direction sought with a large enough effect in the repeat runs; inconclusive = weak or mixed curves; inactive = no such curve, though single readings can be large; an effect the other way counts as inactive or inconclusive.
Experiments:
[1] = qHTS assay to test for compound auto fluorescence at 535 nm (green) in HEK293 cells (AID 720680)
[2] = qHTS assay to test for compound auto fluorescence at 460 nm (blue) in HEK293 cell free culture (AID 720681)
Procedure, shortened: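 Compounds were added to cell-free DMEM with 10% FBS and fluorescence read directly. The blue channel used 405 nm excitation and 460 nm emission, with triamterene as the reference fluorophore.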

[3] = qHTS assay to test for compound auto fluorescence at 535 nm (green) in HEK293 cell free culture (AID 720682)
Procedure, shortened: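 Cell-free medium (DMEM, 10% FBS) receives compound or DMSO by pintool. Plate read directly at Ex 485/Em 535 nm. Signal converted to fluorescein equivalency.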

[4] = qHTS assay to test for compound auto fluorescence at 590 nm (red) in HEK293 cell free culture (AID 720683)
Procedure, shortened: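 Cell-free wells of DMEM with 10% FBS received compound, and intrinsic fluorescence was read at excitation/emission 540/590 nm. Values expressed as equivalence to Rose Bengal sodium.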

[5] = qHTS assay to test for compound auto fluorescence at 590 nm (red) in HepG2 cell free culture (AID 720684)
Procedure, shortened: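 Compound was pinned into wells holding MEM with 10% FBS and no cells, and red fluorescence was read at Ex/Em 540/590 nm. Signal is expressed as auto fluorescence equivalency relative to Rose Bengal sodium.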

[6] = qHTS assay to test for compound auto fluorescence at 460 nm (blue) in HepG2 cell free culture (AID 720685)
Procedure, shortened: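 Compound (23 nL) or DMSO pinned into cell-free MEM with 10% FBS; blue fluorescence read at 405/460 nm excitation/emission, expressed as auto-fluorescence equivalency to triamterene.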

[7] = qHTS assay to test for compound auto fluorescence at 535 nm (green) in HepG2 cell free culture (AID 720686)
[8] = qHTS assay to test for compound auto fluorescence at 460 nm (blue) in HepG2 cells (AID 720687)
Procedure, shortened: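 HepG2 cells in MEM with 10% FBS, attached overnight at 37 C, were exposed to compound or DMSO for 1 hr at 37 C, 5% CO2. Blue fluorescence was read at 405/460 nm, with triamterene as reference fluorophore.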

[9] = qHTS assay for identifying genotoxic compounds that show differential cytotoxicity against isogenic chicken DT40 cell lines with known DNA damage response pathways - wild type cell line (AID 743012); also: nearly all actives have a fitted effect of over 60% in size
Procedure, shortened: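 Quantitative HTS on parental DT40 cells: 40 h compound treatment at 37 C/5% CO2, with viability then determined by CellTiter-Glo luminescence. Values serve as the DNA repair-proficient reference for differential cytotoxicity.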

[10] = qHTS assay for identifying genotoxic compounds that show differential cytotoxicity against isogenic chicken DT40 cell lines with known DNA damage response pathways - Rev3 mutant cell line (AID 743014); also: nearly all actives have a fitted effect of over 55% in size; also: potency is read from the fitted curve at half-maximal effect
[11] = qHTS assay for identifying genotoxic compounds that show differential cytotoxicity against isogenic chicken DT40 cell lines with known DNA damage response pathways - Rad54/Ku70 mutant cell line (AID 743015); also: nearly all actives have a fitted effect of over 60% in size; also: potency is read from the fitted curve at half-maximal effect
[12] = qHTS assay to identify small molecule antagonists of the androgen receptor (AR) signaling pathway - cell viability counter screen (AID 743033; also: nearly all actives have a fitted effect of over 45% in size)
[13] = qHTS assay to identify small molecule antagonists of the androgen receptor (AR) signaling pathway using the MDA cell line - cell viability counter screen (AID 743041; also: nearly all actives have a fitted effect of over 45% in size)
Procedure, shortened: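 MDA-kb2 AR-luc cells (MMTV-luciferase, AR/GR responsive) treated with compounds plus R1881 agonist for 16 h at 37C. CellTiter-Fluor added at 15.5 h; fluorescence read after 30 min in the same wells.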

[14] = qHTS assay to identify small molecule antagonists of the thyroid receptor (TR) signaling pathway - cell viability counter screen (AID 743064); also: nearly all actives have a fitted effect of over 50% in size
Procedure, shortened: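 GH3.TRE-Luc cells, 4 h pre-plating; cpd + T3 1 nM final; 37 °C 23.5 h; CellTiter-Fluor 30 min; fluorescence read.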

[15] = qHTS assay to identify small molecule antagonists of the thyroid receptor (TR) signaling pathway (AID 743065); also: series mostly up to about 70 µM; nearly all actives have a fitted effect of over 55% in size
Procedure, shortened: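 GH3.TRE-Luc rat pituitary cells (two TREs driving luciferase) were dosed with compound, then stimulated with 1 nM T3 (final) for 23.5 h at 37 C. ONE-Glo luminescence was the read-out, with CellTiter-Fluor fluorescence as the cytotoxicity counter-screen.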

[16] = qHTS assay to identify small molecule antagonists of the glucocorticoid receptor (GR) signaling pathway - cell viability counter screen (AID 720693); also: nearly all actives have a fitted effect of over 55% in size

Measured: Potency

CC(=O)/C=C/C1=C(C)CCCC1(C)C
not listed: [16]
inactive: all other assays above

C=C(C)C(N)=O
inactive: all assays above

CC(C)CC(C)CC(O)CC(C)C (configuration not stated)
inactive: all assays above

CCCCNC(=O)NS(=O)(=O)c1ccc(N)cc1
not listed: [16]
inactive: all other assays above

O=C(O)Cc1cccc2ccccc12
inactive: all assays above

C[C@]12CC[C@@H]3c4ccc(O)cc4CC[C@H]3[C@@H]1CCC2=O
not listed: [9] | [11] | [15] | [16]
inactive: all other assays above

CCCCCCCCOc1ccc(C(=O)c2ccccc2)c(O)c1
inactive and 68.6 µM (active): [11]
inactive and 61.1 µM (active): [10]
not listed: [16]
inactive: all other assays above

Cc1cccc2ccccc12
inactive: all assays above

COc1ccccc1NC(=O)CC(C)=O
inactive: all assays above
